Experimental findings from PubChem BioAssay AID1850 (Southern Research Specialized Biocontainment Screening …, 2009) are described below.

Out of some 310,000 compounds screened, about 1,000 (0.32%) were called active. Only a sample is shown. Entries with a potency or affinity are not part of this list. Values without a mark were called inactive. The rule behind the calls is not given here.

The nature of this assay: PhoP regulon inhibitors, Salmonella typhi PhoP promoter GFP reporter, confirmatory (AID 1850).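 Note: 0% = induced wells with vehicle and 100% = uninduced wells.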 The settings on record: fluorescence, 4 h, at 50 µM, hits give high values.
With `Cc1cc(C)c(NC(=O)CSc2nnc(CNC(=O)c3c(F)cccc3Cl)o2)c(C)c1`, the inhibition is 1.72%.

Consider `CC(=O)N(C)C1=C(O)c2ccccc2C(=O)C1=O`, for which the inhibition is -5.54%.

As to `CC(=O)C(C(C)=O)C1(O)C(=O)c2ccccc2C1=O`, the inhibition was -7.03%.

As to `COc1ccc(CC(=O)Nc2ccc(S(=O)(=O)Nc3ncccn3)cc2)cc1`, the inhibition was -0.86%.

Consider `S=C(Nc1ccccc1)NC1CCN(Cc2ccccc2)CC1`, for which the inhibition was 2.12%.

Turning to `Fc1ccc(NC(=S)NC2CCN(Cc3ccccc3)CC2)cc1`, the inhibition was 17.7%.

Consider `Cc1ccc(NC(=S)NC2CCN(Cc3ccccc3)CC2)cc1C`, for which the inhibition is 7.22%.

Consider `S=C(Nc1ccc(Cl)cc1)NC1CCN(Cc2ccccc2)CC1`, for which the inhibition was 1.82%.

For the compound `COc1ccc(CSc2nnc(Cc3sc(-c4ccccc4)nc3-c3ccccc3)o2)cc1`, the inhibition was 7.93%.

`NS(=O)(=O)c1ccc(NC(=S)N2CCN(Cc3ccc4c(c3)OCO4)CC2)cc1`: the inhibition is 3.73%.

As to `CC1Oc2ccccc2N(CC(=O)Nc2ccccc2F)C1=O` (centres undefined), the inhibition is -6.46%.

As to `Cc1cn(C2OC(COC(=O)c3ccccc3)C(O)C2O)c(=O)[nH]c1=O` (centres undefined), the inhibition is -7.25%.

`COc1cc([N+](=O)[O-])ccc1NC(=O)CSc1nnc(C)c(C)n1`: the inhibition was 13.2%.

With `CSc1ccc(/C=C/C(=O)NC(=O)c2ccccc2O)cc1`, the inhibition is 13.3%.

`Clc1ccc(-c2cc(C3CCNCC3)[nH]n2)cc1`: the inhibition is 13.5%.

With `c1ccc2c(-c3cc(C4CCNCC4)[nH]n3)cccc2c1`, the inhibition is -4.64%.

On to `CCOc1cccc(-c2c(C(=O)N/N=C(\C)c3ccncc3)nnn2-c2nonc2N)c1`, for which the inhibition is 0%.

Take `COc1ccc(CN2CCNC(=O)C2CC(=O)N(C)Cc2ccon2)c(OC)c1` (centres undefined): the inhibition was -0.06%.

In the case of `CC1SC(c2ccc(F)cc2)N(CCc2ccccc2)C1=O` (centres undefined), the inhibition was 11.2%.

As for `O=C(COc1ccccc1Br)c1ccc(O)cc1O`, the inhibition was -2.5%.

With `N=c1c(C(=O)NCc2ccco2)cc2c(=O)n3ccccc3nc2n1CC1CCCO1` (centres undefined), the inhibition was -2.9%.

In the case of `Cc1ccc(CNC(=O)c2cc3c(s2)CS(=O)(=O)C3)cc1`, the inhibition was -3.03%.

With `CSc1nc2ccc(Br)cc2[nH]1`, the inhibition is 2.46%.

As for `Clc1cc2nc(-c3cccnc3Cl)[nH]c2cc1Cl`, the inhibition is -3.66%.

As to `Cn1c(=O)oc2cc(S(=O)(=O)Nc3ccccc3O)ccc21`, the inhibition is -2.19%.

On to `Cc1cc(OCCN2CCOCC2)ccc1Cl`, for which the inhibition was -0.55%.

`Clc1ccc(OCCN2CCCCC2)cc1Cl`: the inhibition is 15%.

Consider `Cc1cc(OCCCN2CCCC2)ccc1Cl`, for which the inhibition was 1.13%.

For `CN1CCN(CCOc2ccc(Cl)c(Cl)c2)CC1`, the inhibition was 8.06%.

As to `CCCn1c2ccccc2c2nnc(SCC(=O)Nc3ncccn3)nc21`, the inhibition is 1.55%.

For the compound `CN(C)CCCn1c2c(c(SCC(=O)Nc3nccs3)nc1=O)CCC2`, the inhibition is -3.03%.

As for `O=C(Nc1cccc(Cl)c1)N1CCN(c2ncccn2)CC1`, the inhibition is 8.55%.

As to `COc1ccc(CC(=O)NCC(=O)N/N=C/c2ccc(C)o2)cc1`, the inhibition is -9.36%.

In the case of `C=CCNC(=S)NCc1cccnc1`, the inhibition was -7.66%.

As for `O=C(NNC(=O)C1CCCCC1)c1ccc(Br)cc1`, the inhibition was -2.98%.

Take `C/C(=N\NC(=O)c1ccccn1)c1ccc(Cl)cc1`: the inhibition was 0.75%.

Consider `C/C(=N\NC(=O)c1cc(Br)ccc1O)c1ccccn1`, for which the inhibition was 1.41%.

As for `C/C(=N\NC(=O)c1ccc(Cl)c(Cl)c1)c1ccccn1`, the inhibition is 3.95%.

With `C/C(=N\NC(=O)c1ccc(F)cc1)c1ccccn1`, the inhibition was -3.7%.

Regarding `COc1ccc(CCN2CC(C(=O)NCCc3ccccc3C)CCC2=O)cc1` (centres undefined), the inhibition was 0.24%.

As for `COc1cc(Br)cc(/C=N/NC(=O)Cc2ccccc2)c1O`, the inhibition is 5.08%.

On to `CN(/N=C/c1cc(Br)cc(Br)c1O)c1ccccc1`, for which the inhibition is 2.46%.

Take `Oc1cccc(C=NCc2ccccc2)c1`: the inhibition is -11.2%.

On to `O=C(Cc1ccccc1)N/N=C/c1cc(Br)cc(Br)c1O`, for which the inhibition was 6.54%.

With `Oc1c(Br)cc(Br)cc1/C=N/N1CCN(Cc2ccccc2)CC1`, the inhibition was -8.57%.

In the case of `Oc1cccc(/C=N/N=C/c2cccc(O)c2O)c1O`, the inhibition was 21.8%.

On to `O/N=C/c1cc(Br)ccc1OCc1ccc(F)cc1`, for which the inhibition is 3.46%.

As for `Oc1c(C=NCc2ccc(F)cc2)[nH]c2ccc(Br)c(Cl)c12`, the inhibition is -22.5%.

In the case of `CCN(CC)CC(C)CNC(=O)CC(C(=O)N1CCc2ccccc21)n1ccnc1` (centres undefined), the inhibition is -1.96%.

On to `CC1(C)C2(C#N)C(N)=NC3(OCCO3)C12C#N` (centres undefined), for which the inhibition was 4.42%.

Consider `Cc1ccc(S(=O)(=O)N(C)c2ccc(N)cc2)cc1`, for which the inhibition is 8.98%.

With `Cc1ccc2nc(SCc3nc4cc(Cl)ccc4c(=O)[nH]3)[nH]c2c1`, the inhibition was -3.53%.

As to `COc1cccc(C2C(=O)N(C3CCCCC3)CC(=O)N2Cc2ccc(F)cc2)c1` (centres undefined), the inhibition is -2.24%.

In the case of `CN1CCN(CC/C=C2/c3ccccc3Sc3ccc(S(=O)(=O)N(C)C)cc32)CC1`, the inhibition was 3.38%.

Consider `CC[N+](C)(C)CC/C=C1/c2ccccc2Sc2ccc(Cl)cc21`, for which the inhibition is 5.02%.

On to `OCCN1CCN(CC/C=C2/c3ccccc3Sc3ccc(Cl)cc32)CC1`, for which the inhibition was 5.06%.

Take `CN1CCN(CCC=C2c3ccccc3Sc3ccc(S(=O)(=O)N(C)C)cc32)CC1`: the inhibition was -2.21%.

For the compound `C[N+](C)(C)CC/C=C1/c2ccccc2CSc2ccccc21`, the inhibition was -7.79%.

In the case of `OCCN1CCN(CC/C=C2/c3ccccc3Sc3ccc(C(F)(F)F)cc32)CC1`, the inhibition was -0.41%.

As for `O=C1[C@@H]2Cc3c([nH]c4ccccc34)C(c3ccc(Cl)cc3)N2C(=O)CN1CCO` (some centres undefined), the inhibition was 3.36%.

As for `CC(=O)NC(=S)Nc1ccccc1N1CCCCC1`, the inhibition was -7.09%.

As to `COc1ccc(-c2nnc(-c3ccccc3O)o2)cc1`, the inhibition is 3.32%.

`CCC(C(=O)N1CCCCCC1)n1nc(C)n2c(cc3occc32)c1=O` (centres undefined): the inhibition was -32.5%.

As to `CS(=O)(=O)N(CC(=O)Nc1ccccc1C(=O)NCc1ccco1)c1ccc2c(c1)OCCO2`, the inhibition was -8.68%.
